Growth data for 39 compounds are collected here from PubChem BioAssay (NCI).

This is part of a sample that, as a whole, favours compounds with a hit. Of some 83,000 tested, about 20% had one in any assay.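 96-well plates, one dose, 48 hours. Percent growth reported; active if below 10.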 Calls of active or inactive are those of the source.

The test system of one assay is A549/ATCC NSCLC. Briefly: NCI-60 one-dose screen, 48 h (100 = growth as untreated, 0 = no growth, -100 = all killed). Particulars: 10 µM unless noted.
As for `O=Nc1c(O)ccc2ccccc12.O=Nc1c(O)ccc2ccccc12.O=Nc1c([O-])ccc2ccccc12.[Fe+3]`, the growth is 106% (inactive).

For `COc1cccc(C(=O)Cn2cc(/C=C(\C#N)S(=O)(=O)c3ccccc3)c3ccccc32)c1`, the growth is 93.1% (inactive).

For the compound `CC(=O)O[C@@H]1/C=C/C(=O)N[C@@H](C)CCC/C=C/[C@@H]2CCC[C@H]21`, the growth was 108% (inactive).

Take `CC(C)(C)c1ccc(C2CC(=O)C3=C(C2)Nc2ccccc2N(C(=O)c2ccccc2Cl)C3c2ccc(F)cc2)cc1` (stereo not drawn): the growth is -3.2% (active).

Take `O=C1/C=C/[C@@H](O)[C@@H]2C[C@@H](O)C[C@H]2/C=C/CCCCO1`: the growth was 23.1% (inactive).

Turning to `CN1CCN(c2nc(Nc3ccc(O)cc3)nc3ccccc23)CC1`, the growth is 42.5% (inactive).

For the compound `O=C(NN1C(=O)CSC1c1ccc(Cl)cc1)c1[nH]c2ccc(F)cc2c1-c1ccccc1` (stereo not drawn), the growth was 26.9% (inactive).

With `CSc1nc2c(c(=O)n1C)N=C1c3ccccc3C(=O)C1C(c1ccccc1)N2` (stereo not drawn), the growth was 81.6% (inactive).

Regarding `CCCC(=O)CC(C)=O.CCCC(=O)CC(C)=O.[Cu]`, the growth is 79.4% (inactive).

For the compound `N#C/C(=C\c1c(-c2ccccc2)[nH]c2ccccc12)S(=O)(=O)c1ccccc1`, the growth is 45.5% (inactive).

For the compound `O=C(Nc1ccc(Cl)cc1)c1cc2ccccc2cc1OP(=O)(O)O`, the growth is 16.4% (inactive).

Turning to `COc1ccc(/C=C2\N=C(c3ccccc3)N(c3ccc(-c4nc5ccc(C)cc5s4)cc3)C2=O)cc1`, the growth is 70% (inactive).

With `CSc1nc2c(c(=O)[nH]1)N=C1c3ccccc3C(=O)C1C(c1ccccc1)N2` (stereo not drawn), the growth is 51.6% (inactive).

For the compound `CCOC(=O)c1c(Cl)c2c(n1Cc1ccccc1)-c1oncc1CCC2`, the growth was 43% (inactive).

`COc1cc([C@@H]2NC(=O)NC(C)=C2C(=O)Nc2nc(-c3ccc(Cl)cc3)cs2)ccc1O`: the growth is 97.1% (inactive).

For `N#C/C(=C\c1c(-c2ccccc2)[nH]c2ccccc12)C(=O)c1ccccc1`, the growth is 50.2% (inactive).

For `CCN(CC)c1cc(C)c2cc(NC(=O)c3cccc(OC)c3)ccc2n1`, the growth is 80% (inactive).

Turning to `COc1nc2c(c(=O)n1C)N=C1c3ccccc3C(=O)C1C(c1ccccc1)N2` (stereo not drawn), the growth was 91.5% (inactive).

Take `CCOc1ccccc1CN1CCc2nc3cc(C(C)(C)C)[nH]n3c(=O)c2C1`: the growth is 112% (inactive).

As to `COc1ccc(-n2c(C(O)c3ccccc3)n[nH]c2=S)cc1` (stereo not drawn), the growth was 102% (inactive).

As for `CC(=O)n1cc(-c2c[nH]c3ccccc23)c(-c2ccc(Cl)cc2)n1`, the growth was 93.7% (inactive).

For the compound `N#CC(C#N)=Cc1c(-c2ccccc2)[nH]c2ccccc12`, the growth was 37.1% (inactive).

As to `Nc1ccc(C2c3ccccc3Oc3ccccc32)cc1`, the growth is 97.7% (inactive).

For the compound `COc1cc(C#N)cc2[nH]c(=O)oc12`, the growth is 101% (inactive).

A further assay concerns 786-0 renal. The assay is described as above. Conditions: 10 µM unless noted.
Turning to `OC(c1ccccc1)c1nnc(SCc2ccccc2)n1Cc1ccccc1` (stereo not drawn), the growth was 95.4% (inactive).

As to `COc1ccc(/C=C2\SC(=Nc3ccccc3)NC2=O)cc1`, the growth was -92.8% (active).

Turning to `COc1ccc(-n2c(C(O)c3ccccc3)nn(CN3CCOCC3)c2=S)cc1` (stereo not drawn), the growth was 106% (inactive).

As for `CN(O)c1nc(N(C)O)nc(N2CCOCC2)n1`, the growth was 21% (inactive).

For `O=C(NC(=S)Nc1cccc(NC(=S)NC(=O)c2ccccc2)c1)c1ccccc1`, the growth is 76.5% (inactive).

In the case of `Cn1c2c(c(=O)[nH]c1=O)NC1=C(C(=O)c3ccccc31)C1(C=C(O)c3ccccc31)N2` (stereo not drawn), the growth was 97.7% (inactive).

Consider `Nc1nc(Nc2cccc(F)c2)nc2ccccc12`, for which the growth was 46.5% (inactive).

Consider `COc1cc(OC)cc(N2C(=O)N(Cc3ccc(C(C)(C)C)cc3)c3ccccc3S2(=O)=O)c1`, for which the growth was 73.7% (inactive).

Consider `CC/C=C\C[C@H](O)C/C=C1/C(=O)C=C[C@@H]1C/C=C\CCCC(=O)OCCS(=O)(=O)c1ccccc1`, for which the growth was 60% (inactive).

With `COc1ccc(C2Nc3ncnc(N)c3N=C3c4ccccc4C(=O)C32)cc1` (stereo not drawn), the growth is 93.5% (inactive).

Turning to `O=CCCCC(O)C=O` (stereo not drawn), the growth was 97.5% (inactive).

As to `COC(=O)/C(=C\c1c(-c2ccccc2)[nH]c2ccccc12)S(C)(=O)=O`, the growth was 38.1% (inactive).

Regarding `COc1ccc(-c2nsc3c2NC(=O)CC3c2ccsc2)cc1` (stereo not drawn), the growth is 29.8% (inactive).

Turning to `FC(F)(F)c1cccc(Nc2nc(-c3ccccc3)nc3ncccc23)c1`, the growth is 68% (inactive).

On to `COC(=O)/C(=C\c1c(C)[nH]c2ccccc12)S(=O)(=O)c1ccccc1`, for which the growth is 48% (inactive).

Regarding `O=Nc1c(O)ccc2ccccc12.O=Nc1c(O)ccc2ccccc12.O=Nc1c([O-])ccc2ccccc12.[Fe+3]`, the growth is 115% (inactive).

On to `COc1cccc(C(=O)Cn2cc(/C=C(\C#N)S(=O)(=O)c3ccccc3)c3ccccc32)c1`, for which the growth was 99.3% (inactive).

Turning to `CC(=O)O[C@@H]1/C=C/C(=O)N[C@@H](C)CCC/C=C/[C@@H]2CCC[C@H]21`, the growth was 101% (inactive).

Take `CC(C)(C)c1ccc(C2CC(=O)C3=C(C2)Nc2ccccc2N(C(=O)c2ccccc2Cl)C3c2ccc(F)cc2)cc1` (stereo not drawn): the growth was 51.8% (inactive).

Turning to `O=C1/C=C/[C@@H](O)[C@@H]2C[C@@H](O)C[C@H]2/C=C/CCCCO1`, the growth is 3.17% (active).

As to `CN1CCN(c2nc(Nc3ccc(O)cc3)nc3ccccc23)CC1`, the growth is 64.2% (inactive).

Consider `O=C(NN1C(=O)CSC1c1ccc(Cl)cc1)c1[nH]c2ccc(F)cc2c1-c1ccccc1` (stereo not drawn), for which the growth is 65.8% (inactive).

`CSc1nc2c(c(=O)n1C)N=C1c3ccccc3C(=O)C1C(c1ccccc1)N2` (stereo not drawn): the growth is 91.9% (inactive).

In the case of `CCCC(=O)CC(C)=O.CCCC(=O)CC(C)=O.[Cu]`, the growth is 104% (inactive).

As for `N#C/C(=C\c1c(-c2ccccc2)[nH]c2ccccc12)S(=O)(=O)c1ccccc1`, the growth is 51.3% (inactive).

As for `O=C(Nc1ccc(Cl)cc1)c1cc2ccccc2cc1OP(=O)(O)O`, the growth was 20.6% (inactive).

Regarding `COc1ccc(/C=C2\N=C(c3ccccc3)N(c3ccc(-c4nc5ccc(C)cc5s4)cc3)C2=O)cc1`, the growth was 91% (inactive).

`CSc1nc2c(c(=O)[nH]1)N=C1c3ccccc3C(=O)C1C(c1ccccc1)N2` (stereo not drawn): the growth is 46% (inactive).

With `CCOC(=O)c1c(Cl)c2c(n1Cc1ccccc1)-c1oncc1CCC2`, the growth is 83.1% (inactive).

On to `COc1cc([C@@H]2NC(=O)NC(C)=C2C(=O)Nc2nc(-c3ccc(Cl)cc3)cs2)ccc1O`, for which the growth is 98.4% (inactive).

Turning to `N#C/C(=C\c1c(-c2ccccc2)[nH]c2ccccc12)C(=O)c1ccccc1`, the growth is 50.1% (inactive).

For `CCN(CC)c1cc(C)c2cc(NC(=O)c3cccc(OC)c3)ccc2n1`, the growth is 70% (inactive).

For `COc1nc2c(c(=O)n1C)N=C1c3ccccc3C(=O)C1C(c1ccccc1)N2` (stereo not drawn), the growth was 84.7% (inactive).

Turning to `CCOc1ccccc1CN1CCc2nc3cc(C(C)(C)C)[nH]n3c(=O)c2C1`, the growth was 90.8% (inactive).

Take `COc1ccc(-n2c(C(O)c3ccccc3)n[nH]c2=S)cc1` (stereo not drawn): the growth was 99.1% (inactive).

Consider `CC(=O)n1cc(-c2c[nH]c3ccccc23)c(-c2ccc(Cl)cc2)n1`, for which the growth is 78.9% (inactive).

Consider `N#CC(C#N)=Cc1c(-c2ccccc2)[nH]c2ccccc12`, for which the growth is 40% (inactive).

Consider `Nc1ccc(C2c3ccccc3Oc3ccccc32)cc1`, for which the growth is 105% (inactive).

For the compound `COc1cc(C#N)cc2[nH]c(=O)oc12`, the growth was 98.7% (inactive).
